The values that follow come from PubChem BioAssay.

Activity calls are given as the source filed them.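 Rule for the calls: active = growth inhibition above 50% at the single 2 µM test dose, taken to imply half-maximal potency below 2 µM; inactive = the rest.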

A short description of the test: antimalarial activity against Dd2 strain (AID 2302).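 Note: 0% = DMSO untreated growth and 100% = chloroquine plus artemisinin killed control.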 The note with it: P. falciparum Dd2 in RBCs, LDH growth readout, 72 h; at 2 µM; active compounds read high.
With `Nc1nc(N)c2c(Oc3ccc(Cl)c(Cl)c3)cccc2n1`, the growth inhibition is 22% (inactive).

As to `COc1ccc(OC)c(Cc2c(C)nc3nc(N)nc(N)c3c2C)c1`, the growth inhibition was 0% (inactive).

With `CC(C)(C)c1ccc(-c2nc3c(ccc4nc(N)nc(N)c43)[nH]2)cc1`, the growth inhibition was 101% (active).

`CC(=O)Nc1ccc(OCCCCCOc2ccc(NC(C)=O)cc2Cl)c(Cl)c1`: the growth inhibition is 0% (inactive).

As for `CCOc1cc(Cc2cnc(N)nc2N)ccc1OC`, the growth inhibition was -4% (inactive).

Turning to `CCCCNCc1ccc(OCc2cccc(COc3ccc(CNCCCC)cc3I)c2)c(I)c1`, the growth inhibition was 13% (inactive).

Consider `COc1cc(Cc2cnc(N)nc2N)cc(OCCCCc2ccc([N+](=O)[O-])cc2)c1OC`, for which the growth inhibition is 4% (inactive).

For the compound `CC(C)c1ccc2c(c1)C(=O)c1ccc(C(=O)O)cc1S2(=O)=O`, the growth inhibition was 83% (active).

On to `Nc1ncc(-c2ccc(S(=O)(=O)Nc3ccc(C(=O)N[C@@H](CCC(=O)O)C(=O)O)cc3)cc2)c(=O)[nH]1`, for which the growth inhibition was 0% (inactive).

Regarding `Cn1c(=N)cc(-c2cccc(I)c2)c2c(=O)[nH]c(N)nc21`, the growth inhibition is 75% (active).

With `Nc1nc(N)c2c(ccc3c2ccn3Cc2ccc(Br)cc2)n1`, the growth inhibition was 98% (active).

On to `COc1ccc(OC)c(CC2c3ccc(Br)c(O)c3CCN2C)c1` (centres undefined), for which the growth inhibition was 97% (active).

As to `Oc1cc2ccccc2cc1CNC1CCCCC1`, the growth inhibition is 89% (active).

On to `COc1ccccc1-c1nc2c(ccc3nc(N)nc(N)c32)[nH]1`, for which the growth inhibition is 93% (active).

Regarding `Nc1nc(N)c2c(Oc3cc(Cl)c(Cl)c(Cl)c3)cccc2n1`, the growth inhibition is 92% (active).

Consider `Cc1nc(C)c(-c2ccc(Oc3ccc(OC(F)(F)F)cc3)cc2)c(OC(=O)c2ccc(CN(C)C)cc2)c1Cl`, for which the growth inhibition is 98% (active).

In the case of `CN(C)S(=O)(=O)n1ncc2c3c(N)nc(N)nc3ccc21`, the growth inhibition is 0% (inactive).

With `NC(N)=NC(=O)Nc1cc(F)c(Cl)c(Cl)c1`, the growth inhibition was 101% (active).

With `Cc1nc(C)c(-c2ccc(Oc3ccc(OC(F)(F)F)cc3)cc2)c(OC(=O)c2ccccc2)c1Cl`, the growth inhibition was 97% (active).

Consider `Nc1nc(N)c2c(Sc3ccc(F)cc3)cccc2n1`, for which the growth inhibition is -3% (inactive).

For the compound `CN=C(N)c1ccc(NC(=O)C=Cc2ccc(C(=O)Nc3ccc(C(N)=NC)cc3)cc2)cc1`, the growth inhibition was 100% (active).

As for `CC(=O)Oc1c(Cl)c(C)nc(C)c1-c1ccc(Oc2ccc(Cl)cc2)cc1`, the growth inhibition was 96% (active).

Take `NC(N)=NC(=O)Nc1cc(Br)c(Cl)c(C(F)(F)F)c1`: the growth inhibition is 91% (active).

With `Cc1nc2nc(N)nc(N)c2c(C)c1Cc1ccc([N+](=O)[O-])cc1`, the growth inhibition is 11% (inactive).

As for `CN(C)S(=O)(=O)n1ccc2c3c(N)nc(N)nc3ccc21`, the growth inhibition is -3% (inactive).

For the compound `NC(=NCC1CC1c1ccccc1)c1cccc(C(N)=NCC2CC2c2ccccc2)n1` (centres undefined), the growth inhibition was -2% (inactive).

As for `CCCN(c1ccc(O)c(CN2CCCCC2)c1)c1ccc([N+](=O)[O-])cn1`, the growth inhibition was 96% (active).

As for `CCc1ccc(Cc2cnc3nc(N)nc(N)c3c2C)cc1`, the growth inhibition is -1% (inactive).

For the compound `CCNCCCC(C)Nc1ccnc2cc(Cl)ccc12` (centres undefined), the growth inhibition is -3% (inactive).

As to `c1ccc(CN2CCN(CCCCNc3c4ccccc4nc4ccccc34)CC2)cc1`, the growth inhibition was 101% (active).

As to `Cc1nc2ccc(S(=O)(=O)Nc3ccc(C(=O)N[C@@H](CCC(=O)O)C(=O)O)cc3)cc2c(=O)[nH]1`, the growth inhibition is 2% (inactive).

On to `CC(C)(C)c1ccc(-c2nnc(N)nc2N)cc1`, for which the growth inhibition was -4% (inactive).

As for `CCC(=C(CC)c1ccc(O)c(CNC2CCCCC2)c1)c1ccc(O)c(CNC2CCCCC2)c1`, the growth inhibition was 100% (active).

For the compound `Cc1[nH]c(C)c(-c2ccc(Oc3ccc(Cl)cc3)cc2)c(=O)c1I`, the growth inhibition was 49% (inactive).

Regarding `Nc1nc(N)c2c3c(ccc2n1)NCCC3`, the growth inhibition was -10% (inactive).

With `Cc1[nH]c(C)c(-c2ccc(Oc3ccc(Cl)cc3)c(Cl)c2)c(=O)c1Br`, the growth inhibition is 96% (active).

With `CCN(CC)CCNc1cc(C)nc(/N=C(\N)Nc2ccc(Cl)cc2)n1`, the growth inhibition was 0% (inactive).

Consider `CC(C)CNc1nc(N)nc2ccc3c(ccn3CC(C)C)c12`, for which the growth inhibition is 51% (active).

On to `CCNC(=O)CCc1cccc(Br)c1`, for which the growth inhibition is 54% (active).
